# BoNT A protease = blocks Botulinum neurotoxin A light chain protease | multiplex microsphere protease substrate cleavage, flow cytometry | inhibition, % at 10 µM | 360,000 compounds, 0.17% hits | AID 588499; also: plate controls were buffer without enzyme for full effect and enzyme alone for no effect
# BoNT-F LC inh = BoNT F light chain protease inhibition | Multiplex microsphere protease cleavage assay, flow cytometry | inhibition, % at 10 µM | 360,000 compounds, 0.22% hits; in the data active = inhibition above about 35%, passing the limit was not always enough; inconclusive = no clear call, values can overlap the other calls; also: plate controls were buffer without enzyme for full effect and enzyme alone for no effect
# MazEF act = MazEF (E. coli) toxin RNase activation | P0AE70 | FAM/BHQ RNA-DNA oligo cleavage fluorescence, 5 h | activation, % at 20 µM | 350,000 compounds, 0.32% hits | AID 504720; in the data active = activation above about 50%
# Target sequence (P0AE70 whole entry, looked up): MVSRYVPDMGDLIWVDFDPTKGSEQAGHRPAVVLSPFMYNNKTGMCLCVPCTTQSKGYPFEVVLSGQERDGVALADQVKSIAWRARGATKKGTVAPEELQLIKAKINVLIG
# VHR inh abs = inhibitors of human VHR1 phosphatase (DUSP3); 290,000 compounds, 0.52% hits; recombinant VHR phosphatase, pNPP absorbance; AID 1654; inhibition, % at 13.3 µM; in the data active = inhibition above about 50%
# Target sequence (P51452 whole entry, looked up): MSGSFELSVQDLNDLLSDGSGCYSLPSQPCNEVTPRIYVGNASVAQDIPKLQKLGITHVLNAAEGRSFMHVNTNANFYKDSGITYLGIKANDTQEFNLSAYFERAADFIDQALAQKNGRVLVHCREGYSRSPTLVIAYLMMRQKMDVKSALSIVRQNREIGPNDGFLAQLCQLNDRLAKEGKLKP
# Anthrax LF inh2 = blocks Bacillus anthracis lethal factor protease | P15917 | multiplex microsphere protease cleavage assay, LF | 360,000 compounds, 0.12% hits | inhibition, % at 10 µM; also: plate controls were buffer without enzyme for full effect and enzyme alone for no effect
# Bead autofluor = flagged as autofluorescent in microsphere protease counterscreen; compound autofluorescence counterscreen, microsphere flow cytometry; stronger effect = higher value; fluorescence intensity (test concentration not listed); 360,000 compounds, 3.1% hits; AID 624483; in the data active = fluorescence intensity above about 16000; inconclusive = no clear call, values can overlap the other calls
# Starred values were filed as active, the others as inactive; ? = inconclusive; nt = no result shown; + = active, no number; ! = not active in a repeat. In the library only some 4.1% were active in any assay of this set; here they are far more common. Rule as the data show it, unless noted: active = inhibition above about 30%; inconclusive = no clear call, values can overlap the other calls; inactive = below that.
SMILES,BoNT A protease,BoNT-F LC inh,MazEF act,VHR inh abs,Anthrax LF inh2,Bead autofluor
CCOC(=O)c1cc(OC(=O)c2cccc([N+](=O)[O-])c2)n(-c2ccccc2)n1,?,-3.0,-4.8,22.8,-0.4,17208*
CC(C)NC(=O)CN1C(=O)C(=O)c2ccccc21,?,-2.3,1.8,-5.3,-2.7,22994*
Cn1c(=O)c2cc(NC(=O)Cc3ccccc3F)ccc2n1Cc1ccc(Cl)cc1,0.0,0.2,nt,nt,-1.2,4167
Cc1ccc(S(=O)(=O)N2CCOCC2)cc1C(=O)Nc1c(C)n(C)n(-c2ccccc2)c1=O,?,-2.8,-1.5,29.7,-4.3,22630*
C[C@@H]1CN([C@H](C)CO)C(=O)CCCn2nncc2CO[C@H]1CN(C)C,-0.4,-2.8,5.2,nt,-5.7,3522
COc1ccc(CCN(C)Cc2c(F)cccc2F)cc1OC,?,-2.1,2.5,31.6,-1.6,23473*
CC(OC(=O)c1cc(=O)[nH]c2ccccc12)C(=O)NC1CCCC1 (configuration not stated),0.2,1.9,2.8,nt,-8.1,2774
CCc1nc2oc3ccccc3c(=O)c2c(=O)n1Cc1ccccc1,-0.6,-2.1,1.9,28.0,-4.5,3211
COc1ccc(CNC(=O)/C=C/c2cc([N+](=O)[O-])ccc2OC(F)F)cc1,?,-1.6,6.7,24.0,1.5,16762*
O=C1CC(c2ccccc2)CC2=C1CN(C1CCCCC1)CN2 (configuration not stated),-3.0,-6.8,0.9,18.0,-6.6,23766*
O=P1(O)Cc2ccccc2-c2ccccc21,-0.1,-0.5,11.4,nt,0.5,4290
COc1ccc(OC)c(S(=O)(=O)N(C)CC(=O)N2CCCCC2)c1,-2.5,0.4,-2.6,52.8*,-1.0,4581
Cc1ccccc1NS(=O)(=O)c1cc(C(=O)N2CCc3ccccc3C2)ccc1C,?,-5.1,1.1,1.5,-3.0,25113*
O=C(O)c1cccc(Nc2ccnc(Nc3cccc(C(=O)O)c3)n2)c1,-4.4,10.1,1.7,6.0,2.4,3148
CCN(CC)S(=O)(=O)c1ccc(F)c(C(=O)NCCC(C)C)c1,?,-2.4,2.5,26.4,0.9,17171*
O=c1c2ccccc2nc(-c2ccc(-c3ccccc3)cc2)n1-c1ccncc1,-0.2,-3.3,1.4,-0.1,-0.7,10461
CCOC(=O)c1nnn(-c2nc(OC)nc(N3CCCC3)n2)c1-c1ccccc1,-0.9,22.2,7.6,3.0,-0.8,3404
CCOC(=O)c1c(N)sc2c(O)c(Br)ccc12,-0.4,-1.9,-4.6,31.6,-1.7,20732*
O=C(CCCC(=O)OCC(=O)c1ccc(F)cc1)Nc1cc(C(F)(F)F)ccc1Cl,?,-6.3,-9.9,11.3,-1.6,20642*
Cc1ccc(C(=O)NC2CCCc3ccccc32)o1 (configuration not stated),-1.2,-0.4,1.1,13.4,-4.9,22743*
COc1ccc(-c2nn(Cc3ccccc3)cc2C(=O)N2CCN(c3ncccn3)CC2)cc1OC,-0.5,-4.4,7.5,nt,-8.1,2778
Cc1cccc(Nc2nnc(SCC(=O)c3c(N)n(C4CC4)c(=O)[nH]c3=O)s2)c1,2.8,-1.3,31.9,nt,-3.1,6438
CCOC(=O)N1CCC(NS(=O)(=O)c2ccc(C#N)cc2)CC1,-0.8,-6.0,-10.7,1.1,-2.9,4224
CCN(CC)CCCNC(=O)c1nn2c(C(F)(F)F)cc(-c3ccccc3)nc2c1Cl,-1.3,-5.4,12.4,59.7*,3.0,3856
O=C(NCC(=O)N1CCN(S(=O)(=O)/C=C/c2ccccc2)CC1)c1ccc(Cl)cc1,2.1,5.9,5.9,0.8,1.0,4171
SMILES,BoNT A protease,BoNT-F LC inh,MazEF act,VHR inh abs,Anthrax LF inh2,Bead autofluor
O=C(/C=C/c1cc([N+](=O)[O-])ccc1OC(F)F)NCc1ccc(Cl)cc1,-0.5,-11.1,6.6,24.4,-1.3,2333
CN(C)C(=O)CN1C(=O)NC(c2ccccc2)(c2ccccc2)C1=O,-4.6,-5.0,10.2,27.4,12.2,3385
CN(C)C(=O)Cn1cc(S(=O)(=O)Cc2ccccc2)c2ccccc21,-0.1,-0.1,7.2,59.1*,-1.4,5743
COc1cccc(C(c2c(O)nc(SC)n(C)c2=O)c2c(O)nc(SC)n(C)c2=O)c1,2.2,4.3,0.3,17.4,-4.0,21226*
CN(C)/C=C/C(=O)c1cnc(-c2ccccc2Cl)s1,0.0,6.7,8.3,21.6,1.4,4516
CCCC/C(O)=C1\C(=O)CC(C)(C)CC1=Nc1ccccc1OC,-0.3,-1.0,-3.7,18.8,-1.4,20312*
COc1ccc(-c2[nH]n(-c3ccc([N+](=O)[O-])cc3)c(=O)c2C=NCc2ccc(F)cc2)cc1,1.3,-2.6,80.7*,-1.6,1.5,2509
CC1(NC(=O)c2cc(S(=O)(=O)N3CCCCC3)ccc2Cl)CCS(=O)(=O)C1 (configuration not stated),-1.8,-0.7,-1.1,-1.3,-0.2,24171*
CC(C)CCC(CCN1CCCC1)c1ccc2c(c1)OCO2 (configuration not stated),0.0,-9.5,5.2,-6.7,-6.8,6219
Cc1ccccc1NC(=O)COC(=O)c1ccc(C)c(S(=O)(=O)N2CCCCC2)c1,-0.1,-2.9,6.1,nt,-9.8,2962
COC(=O)c1cc(Cl)c(NC(=O)/C=C/c2ccc(Cl)cc2)cc1OC,-2.0,-2.8,-33.8,9.7,-0.9,20164*
Cc1ccc2[nH]c(=O)c(CN(CCO)C(=O)N(C)C)cc2c1,-5.6,-8.5,-2.0,nt,-1.5,17576*
CC(=O)c1c(C)[nH]c(C(=O)OCc2ccc([N+](=O)[O-])cc2)c1C,0.6,12.4,0.5,52.0*,-1.5,3930
COC(=O)c1ccc2c(=O)n(CCO)c(=S)[nH]c2c1,0.3,3.7,-2.0,2.9,1.8,8136
CCCOc1ccc(-c2nnn(CC(=O)OCC)n2)cc1,-1.2,-0.9,-4.1,13.4,-5.6,22991*
NC(=S)NN=C1CCSCC1,-0.8,-1.3,-1.2,nt,-3.5,2987
CC(=O)c1c(C)[nH]c(C(=O)CSc2nnc(-c3ccco3)n2Cc2ccccc2)c1C,0.2,1.4,-10.9,21.3,-0.4,16352*
Cc1ccc(NC(=O)c2ccc(NCCc3ccccc3)c([N+](=O)[O-])c2)cc1F,-2.8,-8.2,49.5,4.1,1.5,11272
O=C(NCCN1CCC(n2c(=O)[nH]c3ccccc32)CC1)c1ccc(F)cc1F,-1.3,-6.6,nt,nt,-11.4,4478
Cc1ccc2c(Cl)cc(Cl)c(OCC(=O)N3CCCC3)c2n1,-0.4,-3.6,2.8,37.1,1.5,3935
COc1ccc(NC(=O)c2ccccc2C)cc1,3.6,?,3.6,13.9,-0.9,3987
